Measurements published in PubChem BioAssay (NCATS).
Inconclusive results are not listed. Unmarked numbers belong to inactive results. Calls of active or inactive are those of the source. Calls come from the whole dose curve; as a rule, active = well fitted cell-killing curve with a large enough effect; inconclusive = small, poorly fitted or top-dose-only effect; inactive = flat fitted curve, though single readings scatter.

Assay: Cell Viability - LYMP2-019 (AID 973);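 note: cells exposed to compound for 24 h at 37 °C; 0% = DMSO alone and full effect = 92 µM tetraoctylammonium bromide; nearly all actives have a fitted effect of over 55% in size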
Conditions: LYMP2-019 lymphoblastoid cell line viability; series mostly up to 92.2 µM; activity change, negative = cytotoxicity: at the top concentration
Summary of the method: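 Cells plated at 2500/well and allowed 5 hr at 37 C before compound addition. After 24 hr incubation, CellTiter-Glo reagent was added, plates sat 30 min at room temperature, and luminescence was recorded.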

SMILES	activity change, negative = cytotoxicity	outcome
Oc1ccc(Cl)cc1	-7.93%	
COP(=S)(OC)Oc1ccc(SC)c(C)c1	-8.71%	
CC(C)c1cccc(C(C)C)c1O	-1.62%	
C[C@]12CCC(=O)C=C1CC[C@@H]1[C@@H]2CC[C@]2(C)C(=O)CC[C@@H]12		inactive
CCC(C)(C)c1ccc(O)cc1	4.1%	
C[C@]12CCC(=O)C=C1CC[C@@H]1[C@@H]2CC[C@@]2(C)[C@H]1CC[C@]2(C)O	-24.2%	
CCCC(C)(COC(N)=O)COC(N)=O	-6.51%	
C[C@]1(O)CC[C@H]2[C@@H]3CCC4=CC(=O)CC[C@]4(C)[C@@]3(F)[C@@H](O)C[C@@]21C	-1.88%	
COc1cc(OC)c(OC)cc1C=O	-2.97%	
CCOC(=O)CC(SP(=S)(OC)OC)C(=O)OCC (stereo not drawn)	-12.3%	
Clc1ccc(C(c2ccc(Cl)cc2)C(Cl)(Cl)Cl)cc1	-9.77%	
CC(C)NC(C)C	-2.93%	
Nc1ccccc1C(=O)O	-3.28%	
COC(=O)C(c1ccccc1)C1CCCCN1 (stereo not drawn)	-26.2%	
Nc1ccccc1	-8.24%	
O=C(O)CCCc1ccc(N(CCCl)CCCl)cc1	-24.3%	
NCCc1ccc(O)cc1	-6.52%	
O=P1(N(CCCl)CCCl)NCCCO1 (stereo not drawn)	3.25%	

Assay: Cell Viability - LYMP2-021 (AID 974);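 note: compound exposure lasts 24 hours at 37 °C; % is set by controls: 0 for no effect and ±100 for the full control effect; nearly all actives have a fitted effect of over 55% in size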
Conditions: LYMP2-021 lymphoblastoid cells viability; series mostly up to 92.2 µM; activity change, negative = cytotoxicity: at the top concentration
Summary of the method: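 Concentration-response cytotoxicity in a human lymphoblastoid line: 24 hr treatment at 37 C in complete culture medium, tetraoctylammonium bromide as positive control, luminescent ATP quantitation as viability measure.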

SMILES	activity change, negative = cytotoxicity	outcome
Oc1ccc(Cl)cc1	-1.45%	
COP(=S)(OC)Oc1ccc(SC)c(C)c1	-3.06%	
CC(C)c1cccc(C(C)C)c1O	0.471%	
C[C@]12CCC(=O)C=C1CC[C@@H]1[C@@H]2CC[C@]2(C)C(=O)CC[C@@H]12		inactive
CCC(C)(C)c1ccc(O)cc1	2.13%	
C[C@]12CCC(=O)C=C1CC[C@@H]1[C@@H]2CC[C@@]2(C)[C@H]1CC[C@]2(C)O	-11.3%	
CCCC(C)(COC(N)=O)COC(N)=O	-6.81%	
CN1C[C@H](C(=O)N[C@]2(C)O[C@@]3(O)[C@@H]4CCCN4C(=O)[C@H](Cc4ccccc4)N3C2=O)C=C2c3cccc4[nH]cc(c34)C[C@H]21	-29.7%	
C[C@]1(O)CC[C@H]2[C@@H]3CCC4=CC(=O)CC[C@]4(C)[C@@]3(F)[C@@H](O)C[C@@]21C	1.55%	
COc1cc(OC)c(OC)cc1C=O	-1.52%	
CCOC(=O)CC(SP(=S)(OC)OC)C(=O)OCC (stereo not drawn)	-8.13%	
Clc1ccc(C(c2ccc(Cl)cc2)C(Cl)(Cl)Cl)cc1	-1.85%	
CC(C)NC(C)C	-1.39%	
Nc1ccccc1C(=O)O	-3.52%	
COC(=O)C(c1ccccc1)C1CCCCN1 (stereo not drawn)	-11.5%	
Nc1ccccc1	-1.33%	
NCCc1ccc(O)cc1	-2.56%	
O=P1(N(CCCl)CCCl)NCCCO1 (stereo not drawn)	1.13%	

Assay: Cell Viability - LYMP2-023 (AID 975);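 note: cellular ATP measured by luciferase luminescence as viability proxy; cells exposed to compound for 24 hours at 37 °C; plate controls were DMSO only for no effect and 92 µM tetraoctylammonium bromide control for full effect; nearly all actives have a fitted effect of over 55% in size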
Conditions: LYMP2-023 lymphoblastoid cell viability; series mostly up to 92.2 µM; activity change, negative = cytotoxicity: at the top concentration
Summary of the method: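 Concentration-dependent drop in intracellular ATP measures acute cytotoxicity in a human lymphoblastoid line treated for 24 hours in complete culture medium. AC50 values are taken from Hill-equation fits of qHTS data.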

SMILES	activity change, negative = cytotoxicity	outcome
Oc1ccc(Cl)cc1	0.667%	
COP(=S)(OC)Oc1ccc(SC)c(C)c1	-4.01%	
CC(C)c1cccc(C(C)C)c1O	-7.28%	
C[C@]12CCC(=O)C=C1CC[C@@H]1[C@@H]2CC[C@]2(C)C(=O)CC[C@@H]12		inactive
CCC(C)(C)c1ccc(O)cc1	10.9%	
C[C@]12CCC(=O)C=C1CC[C@@H]1[C@@H]2CC[C@@]2(C)[C@H]1CC[C@]2(C)O	3.39%	
CCCC(C)(COC(N)=O)COC(N)=O	-2.69%	
CN1C[C@H](C(=O)N[C@]2(C)O[C@@]3(O)[C@@H]4CCCN4C(=O)[C@H](Cc4ccccc4)N3C2=O)C=C2c3cccc4[nH]cc(c34)C[C@H]21	-15.5%	
C[C@]1(O)CC[C@H]2[C@@H]3CCC4=CC(=O)CC[C@]4(C)[C@@]3(F)[C@@H](O)C[C@@]21C	0.0495%	
COc1cc(OC)c(OC)cc1C=O	0.846%	
CCOC(=O)CC(SP(=S)(OC)OC)C(=O)OCC (stereo not drawn)	-3.8%	
Clc1ccc(C(c2ccc(Cl)cc2)C(Cl)(Cl)Cl)cc1	-6.32%	
CC(C)NC(C)C	-3.56%	
Nc1ccccc1C(=O)O	-1.7%	
COC(=O)C(c1ccccc1)C1CCCCN1 (stereo not drawn)	-13.1%	
Nc1ccccc1	-9.19%	
O=C(O)CCCc1ccc(N(CCCl)CCCl)cc1	-29.2%	
NCCc1ccc(O)cc1	-0.466%	
O=P1(N(CCCl)CCCl)NCCCO1 (stereo not drawn)	0.347%	

Assay: Cell Viability - LYMP2-025 (AID 976);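 note: cells exposed to compound for 24 h at 37 °C; plate controls were DMSO only for no effect and tetraoctylammonium bromide control for full effect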
Conditions: LYMP2-025 lymphoblastoid cell viability; series mostly up to 92.2 µM; activity change, negative = cytotoxicity: at the top concentration
Summary of the method: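 In qHTS format, LYMP2-025 lymphoblastoid cells in complete culture medium received compound for 24 hr; ATP-based CellTiter-Glo signal gave viability, with AC50 derived by Hill equation.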

SMILES	activity change, negative = cytotoxicity
Oc1ccc(Cl)cc1	-6.03%
COP(=S)(OC)Oc1ccc(SC)c(C)c1	-16.3%
C[C@]12CCC(=O)C=C1CC[C@@H]1[C@@H]2CC[C@]2(C)C(=O)CC[C@@H]12	-13%
CCC(C)(C)c1ccc(O)cc1	-16.6%
C[C@]12CCC(=O)C=C1CC[C@@H]1[C@@H]2CC[C@@]2(C)[C@H]1CC[C@]2(C)O	-12%
CCCC(C)(COC(N)=O)COC(N)=O	-9.02%
CN1C[C@H](C(=O)N[C@]2(C)O[C@@]3(O)[C@@H]4CCCN4C(=O)[C@H](Cc4ccccc4)N3C2=O)C=C2c3cccc4[nH]cc(c34)C[C@H]21	-13.8%
C[C@]1(O)CC[C@H]2[C@@H]3CCC4=CC(=O)CC[C@]4(C)[C@@]3(F)[C@@H](O)C[C@@]21C	2.15%
COc1cc(OC)c(OC)cc1C=O	-2.92%
CCOC(=O)CC(SP(=S)(OC)OC)C(=O)OCC (stereo not drawn)	-11%
Clc1ccc(C(c2ccc(Cl)cc2)C(Cl)(Cl)Cl)cc1	-10.9%
CC(C)NC(C)C	-5.2%
Nc1ccccc1C(=O)O	-0.774%
COC(=O)C(c1ccccc1)C1CCCCN1 (stereo not drawn)	-5.94%
Nc1ccccc1	-1.59%
O=C(O)CCCc1ccc(N(CCCl)CCCl)cc1	-12.5%
NCCc1ccc(O)cc1	-5.6%
O=P1(N(CCCl)CCCl)NCCCO1 (stereo not drawn)	-7.07%
